This passage reports log2 fold change results from the supplement of paper PMC10849652.

About 7,900 targets were measured; listed, in parts, are those with a hit and a random draw of the rest. About 0.6% of all pairs of compound and target were hits.

Sequence of UniProt P07948 (P07948 whole entry, looked up): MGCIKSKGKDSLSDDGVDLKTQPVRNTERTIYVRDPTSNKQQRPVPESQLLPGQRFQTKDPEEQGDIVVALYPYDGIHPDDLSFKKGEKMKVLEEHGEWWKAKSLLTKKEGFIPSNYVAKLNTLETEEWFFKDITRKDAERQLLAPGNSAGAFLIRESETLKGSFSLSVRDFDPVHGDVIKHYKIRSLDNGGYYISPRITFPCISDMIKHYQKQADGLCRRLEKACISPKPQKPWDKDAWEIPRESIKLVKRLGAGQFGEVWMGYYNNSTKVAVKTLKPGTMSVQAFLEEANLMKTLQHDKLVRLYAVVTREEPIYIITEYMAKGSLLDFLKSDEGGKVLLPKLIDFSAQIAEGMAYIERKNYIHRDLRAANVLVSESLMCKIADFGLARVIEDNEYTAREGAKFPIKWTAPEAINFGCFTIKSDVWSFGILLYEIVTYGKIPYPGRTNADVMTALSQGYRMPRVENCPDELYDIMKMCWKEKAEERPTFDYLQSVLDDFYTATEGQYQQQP
Sequence of UniProt P24592 (P24592 whole entry, looked up): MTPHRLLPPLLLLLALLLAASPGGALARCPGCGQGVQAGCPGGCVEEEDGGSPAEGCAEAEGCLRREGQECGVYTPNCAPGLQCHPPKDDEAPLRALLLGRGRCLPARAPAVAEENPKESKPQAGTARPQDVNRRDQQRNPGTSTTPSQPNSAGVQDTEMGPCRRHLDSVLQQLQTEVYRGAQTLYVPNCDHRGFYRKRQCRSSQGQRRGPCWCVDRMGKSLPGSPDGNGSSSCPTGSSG
Sequence of UniProt O95819 (O95819 whole entry, looked up): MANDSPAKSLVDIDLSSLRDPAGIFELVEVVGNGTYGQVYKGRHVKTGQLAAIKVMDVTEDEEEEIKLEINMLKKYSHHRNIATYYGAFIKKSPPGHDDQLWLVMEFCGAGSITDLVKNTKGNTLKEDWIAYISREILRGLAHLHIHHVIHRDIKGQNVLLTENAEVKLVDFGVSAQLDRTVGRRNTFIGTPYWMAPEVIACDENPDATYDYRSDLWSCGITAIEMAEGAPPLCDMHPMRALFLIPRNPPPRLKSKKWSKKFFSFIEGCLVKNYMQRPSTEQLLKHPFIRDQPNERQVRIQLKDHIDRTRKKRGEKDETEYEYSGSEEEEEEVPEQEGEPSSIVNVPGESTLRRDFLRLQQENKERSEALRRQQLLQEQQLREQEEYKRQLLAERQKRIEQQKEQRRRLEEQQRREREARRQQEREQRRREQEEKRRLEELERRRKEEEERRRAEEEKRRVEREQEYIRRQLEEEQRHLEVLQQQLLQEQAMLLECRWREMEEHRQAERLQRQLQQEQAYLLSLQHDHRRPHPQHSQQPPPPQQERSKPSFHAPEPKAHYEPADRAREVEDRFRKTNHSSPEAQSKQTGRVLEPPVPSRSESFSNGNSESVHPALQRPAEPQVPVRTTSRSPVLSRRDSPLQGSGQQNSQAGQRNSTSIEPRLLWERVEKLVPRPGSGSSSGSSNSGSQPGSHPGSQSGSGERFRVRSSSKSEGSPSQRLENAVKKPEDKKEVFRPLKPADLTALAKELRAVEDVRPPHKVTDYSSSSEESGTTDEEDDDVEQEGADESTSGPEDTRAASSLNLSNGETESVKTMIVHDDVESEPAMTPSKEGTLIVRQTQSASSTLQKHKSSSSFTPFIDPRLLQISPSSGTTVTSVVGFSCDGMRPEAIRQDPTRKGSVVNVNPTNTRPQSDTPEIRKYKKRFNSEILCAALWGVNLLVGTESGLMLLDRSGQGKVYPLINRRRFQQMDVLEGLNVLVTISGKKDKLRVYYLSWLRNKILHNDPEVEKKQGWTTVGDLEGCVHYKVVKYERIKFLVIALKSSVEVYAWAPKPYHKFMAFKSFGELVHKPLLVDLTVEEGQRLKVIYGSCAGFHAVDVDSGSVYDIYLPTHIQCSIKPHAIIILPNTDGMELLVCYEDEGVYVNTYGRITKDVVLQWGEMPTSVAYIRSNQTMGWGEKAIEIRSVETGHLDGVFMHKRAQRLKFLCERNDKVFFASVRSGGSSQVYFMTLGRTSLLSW
Sequence of UniProt Q92551 (Q92551 whole entry, looked up): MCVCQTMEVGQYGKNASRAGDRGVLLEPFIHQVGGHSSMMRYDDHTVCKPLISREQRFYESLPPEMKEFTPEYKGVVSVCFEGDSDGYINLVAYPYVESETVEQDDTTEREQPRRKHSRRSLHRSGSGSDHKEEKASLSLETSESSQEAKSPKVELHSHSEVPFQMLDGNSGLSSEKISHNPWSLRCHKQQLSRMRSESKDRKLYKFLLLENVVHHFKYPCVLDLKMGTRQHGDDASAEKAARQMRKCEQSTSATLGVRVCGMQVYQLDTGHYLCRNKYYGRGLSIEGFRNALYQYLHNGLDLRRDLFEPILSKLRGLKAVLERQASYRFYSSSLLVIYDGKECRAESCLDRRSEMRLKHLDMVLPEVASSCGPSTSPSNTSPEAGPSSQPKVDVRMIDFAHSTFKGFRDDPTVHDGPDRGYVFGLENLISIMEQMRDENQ
Sequence of UniProt Q13163 (Q13163 whole entry, looked up): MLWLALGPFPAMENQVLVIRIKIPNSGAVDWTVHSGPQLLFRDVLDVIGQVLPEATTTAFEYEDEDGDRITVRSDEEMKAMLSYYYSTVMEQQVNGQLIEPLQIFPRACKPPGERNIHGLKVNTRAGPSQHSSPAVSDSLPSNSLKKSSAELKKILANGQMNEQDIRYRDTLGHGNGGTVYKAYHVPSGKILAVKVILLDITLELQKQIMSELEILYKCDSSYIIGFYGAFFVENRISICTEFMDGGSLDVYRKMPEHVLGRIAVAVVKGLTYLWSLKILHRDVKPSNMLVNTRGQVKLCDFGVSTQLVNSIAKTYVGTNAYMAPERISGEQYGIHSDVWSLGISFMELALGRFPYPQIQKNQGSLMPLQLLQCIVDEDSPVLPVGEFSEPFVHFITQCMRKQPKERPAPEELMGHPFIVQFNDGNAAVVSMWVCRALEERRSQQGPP
Sequence of UniProt Q9Y5V3 (Q9Y5V3 whole entry, looked up): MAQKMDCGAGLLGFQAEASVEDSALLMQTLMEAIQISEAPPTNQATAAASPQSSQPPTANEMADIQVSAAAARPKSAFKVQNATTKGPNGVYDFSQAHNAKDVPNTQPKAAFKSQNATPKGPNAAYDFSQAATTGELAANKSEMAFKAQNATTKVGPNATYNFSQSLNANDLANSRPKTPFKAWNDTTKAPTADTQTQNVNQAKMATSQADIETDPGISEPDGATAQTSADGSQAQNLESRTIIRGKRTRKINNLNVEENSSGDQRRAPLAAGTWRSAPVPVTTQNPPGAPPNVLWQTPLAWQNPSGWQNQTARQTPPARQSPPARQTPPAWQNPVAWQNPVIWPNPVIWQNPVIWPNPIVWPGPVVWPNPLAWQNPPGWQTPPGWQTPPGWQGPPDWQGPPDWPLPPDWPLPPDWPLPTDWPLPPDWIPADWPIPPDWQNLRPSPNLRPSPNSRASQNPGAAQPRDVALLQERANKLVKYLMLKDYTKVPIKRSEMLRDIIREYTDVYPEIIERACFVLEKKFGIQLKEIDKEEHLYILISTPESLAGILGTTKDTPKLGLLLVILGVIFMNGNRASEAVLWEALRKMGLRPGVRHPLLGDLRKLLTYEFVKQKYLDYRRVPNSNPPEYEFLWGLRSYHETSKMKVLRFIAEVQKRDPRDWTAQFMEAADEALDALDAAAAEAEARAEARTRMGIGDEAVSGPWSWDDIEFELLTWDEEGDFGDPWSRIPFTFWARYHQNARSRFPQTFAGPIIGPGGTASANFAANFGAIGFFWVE
Sequence of UniProt P51884 (P51884 whole entry, looked up): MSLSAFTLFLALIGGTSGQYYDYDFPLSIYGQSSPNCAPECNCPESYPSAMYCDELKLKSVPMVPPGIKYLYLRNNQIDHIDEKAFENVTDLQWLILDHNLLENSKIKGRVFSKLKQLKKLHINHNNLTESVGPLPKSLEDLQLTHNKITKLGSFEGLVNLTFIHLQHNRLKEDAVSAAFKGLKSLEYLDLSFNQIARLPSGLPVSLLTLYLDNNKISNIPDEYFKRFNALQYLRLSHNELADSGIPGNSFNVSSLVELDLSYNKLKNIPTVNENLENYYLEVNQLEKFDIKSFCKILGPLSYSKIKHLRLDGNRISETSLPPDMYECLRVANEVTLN
Sequence of UniProt Q32MZ4 (Q32MZ4 whole entry, looked up): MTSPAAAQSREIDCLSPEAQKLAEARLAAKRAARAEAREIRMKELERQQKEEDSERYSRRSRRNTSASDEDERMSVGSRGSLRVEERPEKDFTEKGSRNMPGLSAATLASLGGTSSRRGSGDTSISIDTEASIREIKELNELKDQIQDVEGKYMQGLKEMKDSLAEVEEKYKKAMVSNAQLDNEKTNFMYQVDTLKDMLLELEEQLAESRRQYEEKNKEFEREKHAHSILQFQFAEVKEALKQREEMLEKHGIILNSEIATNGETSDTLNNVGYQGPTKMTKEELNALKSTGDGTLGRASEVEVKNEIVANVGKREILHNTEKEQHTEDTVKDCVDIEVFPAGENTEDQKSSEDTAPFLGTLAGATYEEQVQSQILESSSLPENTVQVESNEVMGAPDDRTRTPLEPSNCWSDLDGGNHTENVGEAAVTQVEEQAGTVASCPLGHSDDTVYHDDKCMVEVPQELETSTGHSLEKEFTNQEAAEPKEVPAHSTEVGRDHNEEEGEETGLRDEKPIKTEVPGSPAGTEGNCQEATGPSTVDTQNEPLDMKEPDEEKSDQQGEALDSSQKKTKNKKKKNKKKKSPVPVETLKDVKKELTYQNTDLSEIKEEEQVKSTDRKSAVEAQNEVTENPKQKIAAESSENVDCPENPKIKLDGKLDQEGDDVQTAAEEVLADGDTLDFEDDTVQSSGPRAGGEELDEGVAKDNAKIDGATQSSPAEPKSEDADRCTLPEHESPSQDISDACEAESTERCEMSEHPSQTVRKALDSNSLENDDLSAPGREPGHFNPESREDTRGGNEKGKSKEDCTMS
Sequence of UniProt O15243 (O15243 whole entry, looked up): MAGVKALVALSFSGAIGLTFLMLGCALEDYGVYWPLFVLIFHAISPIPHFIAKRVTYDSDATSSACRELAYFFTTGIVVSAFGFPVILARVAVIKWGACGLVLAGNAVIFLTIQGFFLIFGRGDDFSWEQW

Compound in this assay: c1ccc([C@@H]2C[C@H]2NC2CCNCC2)cc1
The experiment in a line: log2 fold change, soluble protein after heating vs DMSO (PISA); higher = thermal stabilisation; K562 cells, 10 uM, 30 min; active = over 0.2 and 3.5 SD of the protein, either way, in both replicates (recomputed). The method, boiled down:
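Soluble protein was quantified by TMTpro 16plex LC-MS/MS after channel sums were equalised. It was obtained as the supernatant after 21,000xg for 90 min from pooled aliquots of K562 cells (2×10^6 cells/mL, 10 μM compound, 30 min) heated for 3 min across 48°C-58°C and extracted in PBS with 0.5% NP-40 at 4°C. Thermal stability values are relative to control samples and come from duplicates. They are given as log2 fold changes.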
With MAGED1 isoform 2 (UniProt Q9Y5V3), the log2 fold change is -0.01 (inactive). For IP6K1 (UniProt Q92551), the log2 fold change is -0.135 (inactive). On to MAPRE3 isoform 2 (UniProt Q9UPY8), for which the log2 fold change was 0.017 (inactive). As for LYN isoform 2 (UniProt P07948), the log2 fold change is 0.033 (inactive). The same measure for LRRFIP1 isoform 4 (UniProt Q32MZ4): 0.009 (inactive); for MAML1 (UniProt Q92585): 0.077 (inactive); for MAP2K5 (UniProt Q13163): -0.034 (inactive). For MELK (UniProt Q14680), the log2 fold change is -0.057 (inactive). The same measure for LRBA, A0A494BZW2: 0.014 (inactive).

On to KIF13A isoform 4 (UniProt Q9H1H9), for which the log2 fold change was -0.367 (inactive). In the case of IGFBP6 (UniProt P24592), the log2 fold change was 0.01 (inactive). As to MGRN1 isoform 2 (UniProt O60291), the log2 fold change was 0.086 (inactive). Under LSR isoform 3 (UniProt Q86X29) stands -0.101 (inactive); under MED17 (UniProt Q9NVC6), -0.011 (inactive); under KCNK5 (UniProt O95279), -0.054 (inactive). As for KIZ (UniProt Q2M2Z5), the log2 fold change is 0.453 (inactive). In the case of MFSD12 isoform 3 (UniProt Q6NUT3), the log2 fold change is 0.135 (inactive).

For IGFBP3 isoform 2 (UniProt P17936), the log2 fold change is 0.057 (inactive). Under MAP4K4 isoform 6 (UniProt O95819) stands 0.076 (inactive); under LUM (UniProt P51884), 0.143 (inactive). LEPROT (UniProt O15243): the log2 fold change was 0.112 (inactive). For ITGA2B (UniProt P08514), the log2 fold change is -0.043 (inactive). As for ING5 (UniProt Q8WYH8), the log2 fold change was -0.037 (inactive). The same measure for IKZF1 (UniProt R9R4D9): -0.159 (inactive); for MAP4K2 (UniProt Q12851): 0 (inactive).
